Measured values: PubChem BioAssay
Activity calls are given as the source filed them.

Tests used:
Albumin (Bos taurus) = Albumin (Bos taurus) (UniProt P02769); assay: compounds binding labelled BSA control protein – biochemical, small-molecule microarray, Alexa647 label, 635/667 nm fluorescence, artefact control for SMM control protein annotation, profiling panel (AID 1118); conditions: BSA-A647 binding, fluorescence 635 nm, higher = more signal;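 note: score merges 667 nm emission intensity and signal-to-noise per printed compound spot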
[1] = probe aXIP binding to arrayed compounds – biochemical, NeuroSMM set, 635/667 nm fluorescence, primary screen (AID 1119); conditions: small-molecule microarray, higher = more signal, called active from +8 up or from −8 down;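 note: probe is the protein aXip251-270 applied at 1 µg/mL to compound-printed slides; binding of probe to printed compounds measured as 667 nm fluorescence plus signal to noise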
[2] = probe aNOTCH3 binding on compound microarray – biochemical, small-molecule microarray, 635/667 nm fluorescence, primary screen (AID 1120); conditions: higher = more signal;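 note: probe is a biotin-tagged antibody raised against NOTCH3 rather than NOTCH3 protein; score merges spot fluorescence near 667 nm with spot signal to noise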
[3] = probe aNOTCH2 binding on compound microarray – biochemical, small-molecule microarray, 635/667 nm fluorescence, primary screen (AID 1121); conditions: higher = more signal;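 note: score merges feature fluorescence read at 667 nm with its signal to noise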
[4] = target: Carbonic anhydrase 2 (Homo sapiens) (UniProt P00918); assay: compounds binding carbonic anhydrase 2 – biochemical, small-molecule microarray, Alexa647-labelled CAII, profiling panel (AID 1122); conditions: CAII-A647 binding fluorescence, higher = more signal
[5] = COS7 lysate on small-molecule microarray, probe aHis, 635 nm (AID 1123); conditions: COS7 cell lysate, fluorescence, higher = more signal;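 note: z-score combines 667nm fluorescence intensity with signal-to-noise per printed compound spot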
[6] = probe aLAP1 signal on lysate-treated microarray – cell lysate, small-molecule microarray, COS7 lysate, primary screen (AID 1124); conditions: probe aLAP1, fluorescence, higher = more signal;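 note: lysate comes from COS7 cells expressing LAP1 and is applied at 0.3 µg/mL; score merges spot fluorescence near 667 nm with signal-to-noise over triplicate slides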
Sam68 (KHDRBS1) = assay: compounds binding KHDRBS1 protein – biochemical, small-molecule microarray, 635 nm fluorescence, primary screen (AID 1125); conditions: higher = more signal;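 note: score merges 667 nm channel intensity with signal to noise over triplicate slides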
[7] = tested on: Chordin-like protein 2 (CHRDL2); assay: compounds binding chordin-like 2 – biochemical, small-molecule microarray, 635 nm fluorescence, primary screen (AID 1126); conditions: fluorescence 635 nm, higher = more signal;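 note: printed compound slides probed with Chrdl2 protein at 4 µg/mL for 1 h at 4 C; score merges 667 nm emission intensity with signal to noise over three replicate slides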
[8] = target: Concanavalin-A (Canavalia ensiformis) (UniProt P02866); assay: compounds binding concanavalin A lectin – biochemical, small-molecule microarray, Alexa647 label, 635 nm, artefact control for SMM control protein annotation, primary screen (AID 1127); conditions: ConA-A647 binding fluorescence, higher = more signal;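 note: z combines 667 nm emission intensity with signal-to-noise across three replicate slides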
[9] = compounds binding Alexa647 anti-His antibody – biochemical, small-molecule microarray, 635 nm fluorescence, artefact control for SMM control protein annotation, primary screen (AID 1128); conditions: higher = more signal;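 note: score merges feature fluorescence with signal-to-noise for each printed compound spot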
[10] = tested on: Human papillomavirus type 1a E7 protein (residues 1-88); assay: HPV1a E7 small-molecule binders, primary screen, biochemical, small-molecule microarray, residues 1-88, 635 nm (AID 1129); conditions: small-molecule microarray binding, fluorescence 635 nm; higher = more signal
[11] = target: Focal adhesion kinase 1 (Homo sapiens) (UniProt Q05397); assay: PTK2 protein binding on printed compound slides – biochemical, small-molecule microarray, 635/667 nm fluorescence, BSA, DTT, primary screen (AID 1130); conditions: 635 nm fluorescence, higher = more signal;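 note: composite of spot emission at 667 nm and signal to noise over triplicate slides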
[12] = tested on: Fibrinogen (Alexa647-labelled); assay: Alexa647-fibrinogen binding to printed small molecules – biochemical, small-molecule microarray, 635/667 nm fluorescence, artefact control for SMM control-protein annotation, profiling panel (AID 1131); conditions: fibrinogen-A647 binding fluorescence, higher = more signal;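 note: z-score merges 667 nm fluorescence with per-spot signal-to-noise over triplicate slides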
[13] = target: Follistatin (Homo sapiens) (UniProt P19883); assay: FST protein binding to printed compounds – biochemical, small-molecule microarray, 635/667 nm fluorescence, primary screen (AID 1132); conditions: 635 nm fluorescence, higher = more signal
[14] = target: Fibroblast growth factor 2 (Homo sapiens) (UniProt P09038); assay: basic fibroblast growth factor binding to printed compounds – biochemical, small-molecule microarray, 635/667 nm fluorescence, primary screen (AID 1133); conditions: FGF2, fluorescence 635/667, higher = more signal
[15] = JC-1 mitochondrial potential readout, lung cancer cells – cell-based, A549, JC-1 fluorescence, basal, 24 h, 100 nL, profiling panel (AID 1138); conditions: higher = more signal;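 note: A549 lung adenocarcinoma cells under basal conditions with no added stimulus; test concentration not given here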
Lefty1 = Lefty1 protein binding to printed compounds – biochemical, small-molecule microarray, 635/667 nm fluorescence, primary screen (AID 1139); conditions: fluorescence 635/667, higher = more signal
[16] = tested on: wheat germ agglutinin (Triticum aestivum), Alexa647-labelled; assay: Alexa647-WGA lectin binding to printed small molecules – biochemical, small-molecule microarray, 635/667 nm fluorescence, artefact control for SMM control-protein annotation, profiling panel (AID 1140); conditions: WGA-A647 binding, 635 nm fluorescence, higher = more signal;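 note: score merges 667 nm feature emission with signal to noise over triplicate slides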
[17] = target: Luciferin 4-monooxygenase (Photinus pyralis) (UniProt P08659); assay: inhibition of purified Photinus pyralis luciferase – biochemical, luminescence, purified enzyme, 2006 set, primary screen (AID 1141); conditions: purified firefly luciferase, SteadyGlo luminescence, 30 min; higher = more signal, called active from +8 up or from −8 down;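 note: cell-free assay with purified firefly luciferase at 100 ng per well in PBS; test concentration not given here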
Chain of Luciferin 4-monooxygenase (Photinus pyralis) (P08659 whole entry, looked up): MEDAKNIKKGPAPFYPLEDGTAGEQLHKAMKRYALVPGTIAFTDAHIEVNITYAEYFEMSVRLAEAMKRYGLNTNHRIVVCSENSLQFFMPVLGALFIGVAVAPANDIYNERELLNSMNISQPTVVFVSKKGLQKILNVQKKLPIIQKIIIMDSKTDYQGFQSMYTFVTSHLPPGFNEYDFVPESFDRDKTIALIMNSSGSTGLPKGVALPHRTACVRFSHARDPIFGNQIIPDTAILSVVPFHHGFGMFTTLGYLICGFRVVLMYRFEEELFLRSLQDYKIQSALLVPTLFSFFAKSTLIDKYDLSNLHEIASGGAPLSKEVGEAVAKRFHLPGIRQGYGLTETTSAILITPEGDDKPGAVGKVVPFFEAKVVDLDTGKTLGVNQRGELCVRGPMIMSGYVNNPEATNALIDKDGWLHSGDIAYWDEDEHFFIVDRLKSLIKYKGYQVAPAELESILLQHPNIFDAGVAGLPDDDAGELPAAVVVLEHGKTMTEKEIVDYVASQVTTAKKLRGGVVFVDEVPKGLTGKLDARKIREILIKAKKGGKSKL

Chain of Concanavalin-A (Canavalia ensiformis) (P02866 whole entry, looked up): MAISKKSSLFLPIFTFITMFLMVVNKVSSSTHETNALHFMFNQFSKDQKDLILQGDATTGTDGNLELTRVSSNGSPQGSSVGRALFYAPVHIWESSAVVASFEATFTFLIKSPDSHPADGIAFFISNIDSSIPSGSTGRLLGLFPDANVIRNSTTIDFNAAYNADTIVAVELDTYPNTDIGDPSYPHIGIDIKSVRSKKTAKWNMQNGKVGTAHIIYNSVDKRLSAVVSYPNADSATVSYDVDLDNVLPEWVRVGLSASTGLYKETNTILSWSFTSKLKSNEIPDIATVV
Chain of Follistatin (Homo sapiens) (P19883 whole entry, looked up): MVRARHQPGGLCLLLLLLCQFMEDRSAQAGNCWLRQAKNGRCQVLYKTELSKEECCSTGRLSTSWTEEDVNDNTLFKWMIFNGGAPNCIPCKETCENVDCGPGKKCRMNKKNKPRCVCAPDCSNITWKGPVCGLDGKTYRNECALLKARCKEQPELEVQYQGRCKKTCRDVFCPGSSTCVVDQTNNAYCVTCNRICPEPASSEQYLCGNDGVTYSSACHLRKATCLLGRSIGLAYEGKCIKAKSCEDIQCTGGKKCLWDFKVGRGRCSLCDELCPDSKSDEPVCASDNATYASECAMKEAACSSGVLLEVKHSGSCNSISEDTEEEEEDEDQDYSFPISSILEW
Chain of Albumin (Bos taurus) (P02769 whole entry, looked up): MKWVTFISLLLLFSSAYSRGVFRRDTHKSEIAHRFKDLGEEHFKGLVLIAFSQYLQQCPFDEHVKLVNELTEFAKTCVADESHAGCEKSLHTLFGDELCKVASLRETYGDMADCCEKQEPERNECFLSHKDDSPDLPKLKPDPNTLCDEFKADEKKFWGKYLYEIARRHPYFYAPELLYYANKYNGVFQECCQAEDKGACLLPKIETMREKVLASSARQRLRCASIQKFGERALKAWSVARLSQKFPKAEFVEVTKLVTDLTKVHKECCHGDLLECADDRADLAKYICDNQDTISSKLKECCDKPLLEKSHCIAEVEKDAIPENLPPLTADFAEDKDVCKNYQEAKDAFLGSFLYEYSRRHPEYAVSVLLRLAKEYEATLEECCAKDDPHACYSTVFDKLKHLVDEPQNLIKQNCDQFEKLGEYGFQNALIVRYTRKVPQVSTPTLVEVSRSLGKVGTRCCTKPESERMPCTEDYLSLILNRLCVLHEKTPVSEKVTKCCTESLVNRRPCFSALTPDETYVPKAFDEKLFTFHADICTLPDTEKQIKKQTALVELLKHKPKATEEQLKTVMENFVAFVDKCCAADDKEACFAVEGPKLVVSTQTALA
Chain of Fibroblast growth factor 2 (Homo sapiens) (P09038 whole entry, looked up): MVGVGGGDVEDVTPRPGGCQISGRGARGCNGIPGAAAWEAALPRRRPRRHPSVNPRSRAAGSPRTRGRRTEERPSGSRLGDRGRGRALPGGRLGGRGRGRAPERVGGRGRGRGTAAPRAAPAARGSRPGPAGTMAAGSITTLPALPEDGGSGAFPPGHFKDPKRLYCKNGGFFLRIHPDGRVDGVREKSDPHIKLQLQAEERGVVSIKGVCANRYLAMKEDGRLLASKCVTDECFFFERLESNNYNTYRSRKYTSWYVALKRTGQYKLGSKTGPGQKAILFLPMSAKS
Chain of Focal adhesion kinase 1 (Homo sapiens) (Q05397 whole entry, looked up): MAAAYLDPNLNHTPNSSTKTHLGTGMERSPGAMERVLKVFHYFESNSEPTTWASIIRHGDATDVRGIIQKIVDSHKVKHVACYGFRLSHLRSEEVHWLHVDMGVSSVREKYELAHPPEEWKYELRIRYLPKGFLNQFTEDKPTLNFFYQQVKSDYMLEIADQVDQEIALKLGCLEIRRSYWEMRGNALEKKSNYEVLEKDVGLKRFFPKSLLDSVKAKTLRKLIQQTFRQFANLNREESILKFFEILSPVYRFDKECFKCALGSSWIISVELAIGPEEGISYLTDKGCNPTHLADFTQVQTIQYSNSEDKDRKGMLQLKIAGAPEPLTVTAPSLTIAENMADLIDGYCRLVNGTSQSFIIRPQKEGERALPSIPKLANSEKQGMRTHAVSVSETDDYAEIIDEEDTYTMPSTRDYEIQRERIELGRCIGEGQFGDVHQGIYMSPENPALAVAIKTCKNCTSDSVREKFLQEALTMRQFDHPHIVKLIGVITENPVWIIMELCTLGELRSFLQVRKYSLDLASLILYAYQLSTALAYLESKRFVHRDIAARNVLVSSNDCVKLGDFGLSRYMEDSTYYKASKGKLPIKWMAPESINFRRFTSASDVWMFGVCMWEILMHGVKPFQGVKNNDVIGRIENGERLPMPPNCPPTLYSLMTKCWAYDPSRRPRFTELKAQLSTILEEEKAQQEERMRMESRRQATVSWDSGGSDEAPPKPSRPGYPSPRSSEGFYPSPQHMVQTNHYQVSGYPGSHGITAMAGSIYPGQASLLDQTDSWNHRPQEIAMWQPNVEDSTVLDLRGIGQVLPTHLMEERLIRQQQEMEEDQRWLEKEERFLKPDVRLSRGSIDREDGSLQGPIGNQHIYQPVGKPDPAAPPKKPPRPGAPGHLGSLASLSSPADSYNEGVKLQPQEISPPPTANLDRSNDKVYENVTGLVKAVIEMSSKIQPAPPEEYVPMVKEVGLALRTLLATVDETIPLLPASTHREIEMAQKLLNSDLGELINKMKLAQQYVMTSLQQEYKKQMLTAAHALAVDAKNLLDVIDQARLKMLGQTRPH

Row | Compound | composite z-score (Albumin (Bos taurus)) | composite Z-score [1] | composite z-score [2] | composite z-score [3] | composite z-score [4] | composite z-score [5] | composite z-score [6] | composite z-score (Sam68 (KHDRBS1)) | composite z-score [7] | composite z-score [8] | composite z-score [9] | composite z-score [10] | composite z-score [11] | composite z-score [12] | composite z-score [13] | composite z-score [14] | z-score [15] | composite z-score (Lefty1) | composite z-score [16] | z-score [17]
1 | CCCCC(O)C1C=CC2C(=O)N(c3ccccc3)C(=O)C2N1Nc1ccc(C#N)cc1 (stereo not given) | 0.859 | 0.22 (inactive) | 0.426 | 0.349 | 0.721 | 2.68 | 1.23 | 1.17 | -0.0433 | 0.778 | 0.584 | 1.13 | 0.764 | 0.981 | 0.0191 | 0.0696 | 0.0808 | -0.295 | 0.819 | -1.45 (inactive)
2 | COc1cc(OC)c(C(O)C2C=CC3C(=O)N(c4ccccc4)C(=O)C3N2Nc2ccc(C(C)C)cc2)cc1Br (stereo not given) | 0.971 | -0.382 (inactive) | 0.274 | 0.236 | 0.426 | 2.76 | 0.231 | 1.28 | 0.1 | 1.07 | -0.0881 | 1.21 | 0.441 | 0.885 | 0.806 | 0.0421 | 0.568 | -0.112 | 1.2 | -1.71 (inactive)
3 | O=C1OCCC=C[C@H]2OC34C=CCN(c5ccc6ccccc6c5)C(=O)[C@H]3N(CCO)C(=O)[C@@H]4C12 (stereo not given in full) | -0.594 | 0.465 (inactive) | -0.571 | -0.445 | 0.368 | -0.237 | -0.162 | -0.362 | -0.976 | -0.403 | -0.75 | -0.803 | -0.101 | -0.318 | -0.129 | -0.909 | -0.522 | -0.472 | -0.117 | -0.207 (inactive)
4 | CCCC[C@H]1C[C@@H]1[C@@H]1N(C(C)=O)[C@H](c2cccc(OC)c2)CC12CC2 | 0.219 | 0.797 (inactive) | 0.0026 | 0.0112 | 0.202 | 0.808 | 0.603 | -0.658 | -1 | -0.745 | -0.101 | 0.173 | 0.17 | 0.832 | -0.631 | -0.532 | 0.605 | -0.613 | 0.133 | 2.15 (inactive)
5 | O=C(NCc1ccccc1)[C@@H]1c2ccccc2C(=O)N(Cc2cc(C(F)(F)F)cc(C(F)(F)F)c2)[C@H]1c1ccc(CO)cc1 | -0.432 | -0.46 (inactive) | 0.104 | -0.008 | 0.185 | 1.55 | 0.92 | 1.3 | 0.755 | 0.609 | 0.618 | 1.14 | 0.576 | 0.638 | 1.36 | 1.06 | 0.473 | 0.991 | 0.452 | 1.14 (inactive)
6 | COc1ccc(C(O)C2C=CC3C(=O)NC(=O)C3N2Nc2ccc(Cl)cc2Cl)c2ccccc12 (stereo not given) | 0.678 | 0.309 (inactive) | 0.0328 | 0.0856 | 0.602 | 1.94 | 0.709 | 0.35 | -0.359 | 0.934 | 1.54 | 1.15 | 0.486 | 0.925 | 0.797 | -0.19 | -0.209 | -0.0846 | 1.19 | -1.93 (inactive)
7 | COCCOC(=O)N1C(=O)[C@@]2(c3cc(C#CCNC(N)=O)ccc31)[C@H](C(=O)Nc1nc3ccccc3s1)[C@H]1C(=O)O[C@H](c3ccccc3)[C@H](c3ccccc3)N1[C@@H]2c1ccccc1OCCO | 0.074 | -0.523 (inactive) | 0.0306 | -0.0432 | 0.47 | 1.17 | 0.151 | 0.975 | 1.23 | 1.04 | -0.218 | 0.423 | 0.553 | 0.749 | 1.48 | 1.61 | -1.79 | 1.39 | 0.489 | -2.69 (inactive)
8 | CC(C)N1C(=O)C[C@@](C(=O)NCCN2CCOCC2)(c2ccc([N+](=O)[O-])cc2)[C@H]1c1ccc(CO)cc1 | 0.408 | 1.96 (inactive) | -0.256 | -0.0836 | 0.642 | 2.2 | 1.24 | -0.395 | -1.26 | 0.257 | 2.67 | -0.886 | -0.455 | -0.591 | 0.178 | -0.588 | -0.143 | -0.516 | 0.869 | 1.42 (inactive)
9 | COC(=O)C(CC#Cc1ccc2c(c1)[C@]1(C(=O)N2)[C@H](C(=O)N2CCc3cc(OC)c(OC)cc3C2)[C@H]2C(=O)O[C@H](c3ccccc3)[C@H](c3ccccc3)N2[C@@H]1c1ccccc1OCCO)C(=O)OC | 0.27 | 0.112 (inactive) | 0.0793 | -0.135 | 0.59 | 2.3 | -0.461 | 1.3 | 0.463 | 1.14 | 1.21 | 1.19 | 0.536 | 0.613 | 1.4 | 1.39 | -1.64 | 1.55 | 1.17 | -0.134 (inactive)
10 | CC(=O)NCCCC[C@@H]1NC(=O)[C@H]2C[C@@H](C(=O)NCCCCCCNC(=O)CS)[C@@H](c3cccc(OCCO)c3)N2C1=O | -0.637 | 0.381 (inactive) | -0.0647 | -0.108 | 0.592 | 1.84 | 0.537 | 1.28 | 0.487 | 0.447 | 3.57 | 0.937 | 0.612 | -0.256 | 1.36 | 1.63 | -0.0905 | 0.0938 | 0.184 | -0.399 (inactive)
